Measurements taken from the supplement of paper PMC4466140.

B1: unnamed (peptide)
chain: IPSRPAPKPPSSASA

biological target: AgAbp1; assay: SPOT peptide array binding signal intensity (averaged, normalized) (arbitrary units (background-subtracted, floor 0; scale differs between SH3 domains)); higher = stronger binding of the SH3 domain to the peptide
How it was run: (§1)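 GST-fused SH3 domains from four yeast species were expressed in E. coli BL21(DE3), purified on glutathione Sepharose and incubated at 10 μg/ml overnight at 4°C in TBS-based blocking buffer on cellulose membranes carrying synthetic 15-mer peptides, with cysteines replaced by serines. Bound protein was detected with anti-GST antibody, an HRP anti-mouse secondary and luminol, then imaged and quantified with Genespotter. Binding signal is the normalized, background-subtracted spot intensity averaged over replicates, in arbitrary units that differ between domains.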

Binder | SPOT peptide array binding signal intensity
B1 | 14

biological target: AgBbc1; assay: as above
How it was run: as §1

Binder | SPOT peptide array binding signal intensity
B1 | 289

biological target: AgBem1-D1; assay: as above
How it was run: as §1

Binder | SPOT peptide array binding signal intensity
B1 | 35

biological target: AgBzz1-D1; assay: as above
How it was run: as §1

Binder | SPOT peptide array binding signal intensity
B1 | 18

biological target: AgBzz1-D2; assay: as above
How it was run: as §1

Binder | SPOT peptide array binding signal intensity
B1 | 19

biological target: AgCyk3; assay: as above
How it was run: as §1

Binder | SPOT peptide array binding signal intensity
B1 | 1

biological target: AgFus1; assay: as above
How it was run: as §1

Binder | SPOT peptide array binding signal intensity
B1 | ≤ 0

biological target: AgHof1; assay: as above
How it was run: as §1

Binder | SPOT peptide array binding signal intensity
B1 | ≤ 0

biological target: AgHse1; assay: as above
How it was run: as §1

Binder | SPOT peptide array binding signal intensity
B1 | 50.5

biological target: AgLsb1; assay: as above
How it was run: as §1

Binder | SPOT peptide array binding signal intensity
B1 | 475

biological target: AgLsb4; assay: as above
How it was run: as §1

Binder | SPOT peptide array binding signal intensity
B1 | 12

biological target: AgMyo5; assay: as above
How it was run: as §1

Binder | SPOT peptide array binding signal intensity
B1 | 1790

biological target: AgNbp2; assay: as above
How it was run: as §1

Binder | SPOT peptide array binding signal intensity
B1 | 8100

biological target: AgRvs167; assay: as above
How it was run: as §1

Binder | SPOT peptide array binding signal intensity
B1 | 1.67

biological target: AgSho1; assay: as above
How it was run: as §1

Binder | SPOT peptide array binding signal intensity
B1 | ≤ 0

biological target: AgSla1-D1-D2; assay: as above
How it was run: as §1

Binder | SPOT peptide array binding signal intensity
B1 | 16

biological target: AgSla1-D3; assay: as above
How it was run: as §1

Binder | SPOT peptide array binding signal intensity
B1 | 3.25

biological target: CaAbp1-D1; assay: as above
How it was run: as §1

Binder | SPOT peptide array binding signal intensity
B1 | 102

biological target: CaAbp1-D2; assay: as above
How it was run: as §1

Binder | SPOT peptide array binding signal intensity
B1 | 128

biological target: CaBbc1; assay: as above
How it was run: as §1

Binder | SPOT peptide array binding signal intensity
B1 | 1300

biological target: CaBem1-D1; assay: as above
How it was run: as §1

Binder | SPOT peptide array binding signal intensity
B1 | 1620

biological target: CaBzz1-D1; assay: as above
How it was run: as §1

Binder | SPOT peptide array binding signal intensity
B1 | 1550

biological target: CaBzz1-D2; assay: as above
How it was run: as §1

Binder | SPOT peptide array binding signal intensity
B1 | 1510

biological target: CaCyk3; assay: as above
How it was run: as §1

Binder | SPOT peptide array binding signal intensity
B1 | 190

biological target: CaFus1; assay: as above
How it was run: as §1

Binder | SPOT peptide array binding signal intensity
B1 | 30

biological target: CaHof1; assay: as above
How it was run: as §1

Binder | SPOT peptide array binding signal intensity
B1 | ≤ 0

biological target: CaHse1; assay: as above
How it was run: as §1

Binder | SPOT peptide array binding signal intensity
B1 | 1.25

biological target: CaLsb1; assay: as above
How it was run: as §1

Binder | SPOT peptide array binding signal intensity
B1 | 1.25

biological target: CaLsb4; assay: as above
How it was run: as §1

Binder | SPOT peptide array binding signal intensity
B1 | 53.5

biological target: CaMyo5; assay: as above
How it was run: as §1

Binder | SPOT peptide array binding signal intensity
B1 | 156

biological target: CaNbp2; assay: as above
How it was run: as §1

Binder | SPOT peptide array binding signal intensity
B1 | 4920

biological target: CaRvs167; assay: as above
How it was run: as §1

Binder | SPOT peptide array binding signal intensity
B1 | 17

biological target: CaRvs167-3; assay: as above
How it was run: as §1

Binder | SPOT peptide array binding signal intensity
B1 | 2

biological target: CaSho1; assay: as above
How it was run: as §1

Binder | SPOT peptide array binding signal intensity
B1 | ≤ 0

biological target: CaSla1-D1-D2; assay: as above
How it was run: as §1

Binder | SPOT peptide array binding signal intensity
B1 | 2030

biological target: CaSla1-D3; assay: as above
How it was run: as §1

Binder | SPOT peptide array binding signal intensity
B1 | 46.5

biological target: ScAbp1; assay: as above
How it was run: as §1

Binder | SPOT peptide array binding signal intensity
B1 | 65

biological target: ScBbc1; assay: as above
How it was run: as §1

Binder | SPOT peptide array binding signal intensity
B1 | 502

biological target: ScBem1-D1; assay: as above
How it was run: as §1

Binder | SPOT peptide array binding signal intensity
B1 | ≤ 0

biological target: ScBzz1-D1; assay: as above
How it was run: as §1

Binder | SPOT peptide array binding signal intensity
B1 | 16

biological target: ScBzz1-D2; assay: as above
How it was run: as §1

Binder | SPOT peptide array binding signal intensity
B1 | 10

biological target: ScCyk3; assay: as above
How it was run: as §1

Binder | SPOT peptide array binding signal intensity
B1 | ≤ 0

biological target: ScFus1; assay: as above
How it was run: as §1

Binder | SPOT peptide array binding signal intensity
B1 | 4

biological target: ScHof1; assay: as above
How it was run: as §1

Binder | SPOT peptide array binding signal intensity
B1 | 1

biological target: ScHse1; assay: as above
How it was run: as §1

Binder | SPOT peptide array binding signal intensity
B1 | 40

biological target: ScLsb1; assay: as above
How it was run: as §1

Binder | SPOT peptide array binding signal intensity
B1 | 6

biological target: ScLsb2; assay: as above
How it was run: as §1

Binder | SPOT peptide array binding signal intensity
B1 | 55

biological target: ScLsb3; assay: as above
How it was run: as §1

Binder | SPOT peptide array binding signal intensity
B1 | 197

biological target: ScLsb4; assay: as above
How it was run: as §1

Binder | SPOT peptide array binding signal intensity
B1 | 9

biological target: ScMyo3; assay: as above
How it was run: as §1

Binder | SPOT peptide array binding signal intensity
B1 | 3540

biological target: ScMyo5; assay: as above
How it was run: as §1

Binder | SPOT peptide array binding signal intensity
B1 | 1990

biological target: ScNbp2; assay: as above
How it was run: as §1

Binder | SPOT peptide array binding signal intensity
B1 | 5880

biological target: ScPex13; assay: as above
How it was run: as §1

Binder | SPOT peptide array binding signal intensity
B1 | 2620

biological target: ScRvs167; assay: as above
How it was run: as §1

Binder | SPOT peptide array binding signal intensity
B1 | 149

biological target: ScSho1; assay: as above
How it was run: as §1

Binder | SPOT peptide array binding signal intensity
B1 | ≤ 0

biological target: ScSla1-D1-D2; assay: as above
How it was run: as §1

Binder | SPOT peptide array binding signal intensity
B1 | 6020

biological target: ScSla1-D3; assay: as above
How it was run: as §1

Binder | SPOT peptide array binding signal intensity
B1 | 233

biological target: SpAbp1-D1; assay: as above
How it was run: as §1

Binder | SPOT peptide array binding signal intensity
B1 | 40

biological target: SpBbc1; assay: as above
How it was run: as §1

Binder | SPOT peptide array binding signal intensity
B1 | 65

biological target: SpBzz1-D1; assay: as above
How it was run: as §1

Binder | SPOT peptide array binding signal intensity
B1 | 404

biological target: SpBzz1-D2; assay: as above
How it was run: as §1

Binder | SPOT peptide array binding signal intensity
B1 | 71.5

biological target: SpCyk3; assay: as above
How it was run: as §1

Binder | SPOT peptide array binding signal intensity
B1 | 2

biological target: SpHof1; assay: as above
How it was run: as §1

Binder | SPOT peptide array binding signal intensity
B1 | ≤ 0

biological target: SpHof1-2; assay: as above
How it was run: as §1

Binder | SPOT peptide array binding signal intensity
B1 | ≤ 0

biological target: SpHof1-3; assay: as above
How it was run: as §1

Binder | SPOT peptide array binding signal intensity
B1 | ≤ 0

biological target: SpHse1; assay: as above
How it was run: as §1

Binder | SPOT peptide array binding signal intensity
B1 | 52

biological target: SpLsb1; assay: as above
How it was run: as §1

Binder | SPOT peptide array binding signal intensity
B1 | 13.5

biological target: SpLsb4; assay: as above
How it was run: as §1

Binder | SPOT peptide array binding signal intensity
B1 | 136

biological target: SpMyo1; assay: as above
How it was run: as §1

Binder | SPOT peptide array binding signal intensity
B1 | 3740

biological target: SpNbp2; assay: as above
How it was run: as §1

Binder | SPOT peptide array binding signal intensity
B1 | 65

biological target: SpPex13; assay: as above
How it was run: as §1

Binder | SPOT peptide array binding signal intensity
B1 | 93.5

biological target: SpRvs167; assay: as above
How it was run: as §1

Binder | SPOT peptide array binding signal intensity
B1 | 202

biological target: SpSla1-D1-D2; assay: as above
How it was run: as §1

Binder | SPOT peptide array binding signal intensity
B1 | ≤ 0

biological target: SpSla1-D3; assay: as above
How it was run: as §1

Binder | SPOT peptide array binding signal intensity
B1 | 3
